Measured values taken from PubChem BioAssay (NCI).
This is part of a sample that, as a whole, favours compounds with a hit. Of some 79,000 tested, about 15% had one in any assay. Cut-off read from the data, not from the text of the source: active = growth inhibition above about 70%; inactive = the rest. *1 amine or outer side, *2 acyl side, *3 side chain or, on linkers, in order; H or OH if unused. Where a SMILES comes first, the peptide text is derived from it. Bridges are numbered along the chain shown (N, C = ends). Roman numbers before positions name the chains, in order. [ ]: non-standard residue; d: D form. Actinocin(9to1) = Cc1c2oc3c(C)ccc(C(=O)[*:1])c3nc-2c(C(=O)[*:2])c(N)c1=O; NMeF = CN[CH](Cc1ccccc1)C(=O)O; Sar = CNCC(=O)O

Experiments:
[1] = NCI Yeast Anticancer Drug Screen. Data for the rad50 strain (AID 155);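 note: 0% = growth of vehicle-only cultures of the same strain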; conditions: S. cerevisiae rad50 strain growth inhibition; at 50.0 µM; active compounds read high
Outline: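 Growth of the mutant yeast was measured after compound exposure and referenced to vehicle-treated cultures.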

[2] = NCI Yeast Anticancer Drug Screen. Data for the mec2-1 strain (AID 157); conditions: S. cerevisiae mec2-1 strain, at 50.0 µM, active compounds read high
Outline: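 Strain: mec2-1 (DNA repair/cell cycle alteration). Compound exposure, then growth measured; inhibition expressed relative to vehicle.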

[3] = NCI Yeast Anticancer Drug Screen. Data for the sgs1 mgt1 strain (AID 161);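 note: 0% = growth of cultures given vehicle only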; conditions: S. cerevisiae sgs1 mgt1 strain, at 50.0 µM, active compounds read high
Outline: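 Inhibition of yeast growth, normalised to vehicle-treated controls, is reported for a strain bearing genetic alterations in DNA damage repair.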

[4] = NCI Yeast Anticancer Drug Screen. Data for the cln2 rad14 strain (AID 165);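 note: 0% = growth equal to vehicle treated cultures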; conditions: S. cerevisiae cln2 rad14 strain, at 50.0 µM, active compounds read high
Outline: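 Compounds are applied to the cln2 rad14 yeast strain, and growth is then compared with that of vehicle-treated cultures to give inhibition.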

[5] = NCI Yeast Anticancer Drug Screen. Data for the bub3 strain (AID 167); conditions: S. cerevisiae bub3 mutant strain, at 50.0 µM, active compounds read high
Outline: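 Whole-cell yeast assay. The mutant strain was incubated with compounds, and growth inhibition was determined by comparison with vehicle-treated cells.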

[6] = NCI Yeast Anticancer Drug Screen. Data for the mlh1 rad18 strain (AID 175); conditions: S. cerevisiae mlh1 rad18 strain growth inhibition; at 50.0 µM; active compounds read high
Outline: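 Read-out is yeast growth inhibition, calculated against vehicle-only controls. The compound was applied to a strain engineered with DNA damage repair alterations.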

Measured: growth inhibition

Cc1cc(N(CCC#N)CCC#N)ccc1N=Nc1cc(Cl)ccc1Cl
inactive: [1] 18.8% | [2] 16.8% | [3] -8.55% | [4] 13.2% | [5] 42% | [6] 16.6%

CN(C)Cc1[nH]c2ccccc2c1C(=O)c1ccccc1
inactive: [1] -4.55% | [2] -8.85% | [3] -12.2% | [4] -18.7% | [5] -25.5% | [6] -25.6%

CC(=O)OCC1OC(OC(C)=O)C(NC(=O)CNC(=O)OCc2ccccc2)C(OC(C)=O)C1OC(C)=O (stereo not given)
inactive: [1] 21.8% | [2] 2.8% | [3] -16.9% | [4] 7.8% | [5] -4.75% | [6] 4.35%

CN(C)Cc1ccccc1O
inactive: [1] 4.15% | [2] 17.6% | [3] -3.6% | [4] -17.6% | [5] 5.65% | [6] -51.5%

O=C1NC(=O)[C@@H](OCC2CCCCC2)[C@@H]2OCC3OC(C(O)C3O)C12 (stereo not given in full)
inactive: [1] -33.9% | [2] -3.1% | [3] 9.9% | [4] 23.2% | [5] 10.3% | [6] -5.7%

CCCCCCCCCC1OCCC(C)O1 (stereo not given)
inactive: [1] 20.2% | [2] 9.95% | [3] -0.6% | [4] -20.9% | [5] 9.5% | [6] 21.2%

CS1(=O)=NC(=O)C(N2C(=O)c3ccccc3C2=O)CC1 (stereo not given)
inactive: [1] 0.6% | [2] 4.9% | [3] -0.95% | [4] -17.4% | [5] 13.2% | [6] 5.5%

O=C(O)C(CCCN1C(=O)c2ccccc2C1=O)N1C(=O)c2ccccc2C1=O (stereo not given)
inactive: [1] -13.1% | [2] -3.3% | [3] -12.3% | [4] -13.8% | [5] -0.35% | [6] -6.95%

CCC(SC(CC)(CC(C)C)C(N)=O)C(N)=O (stereo not given)
inactive: [1] 4.1% | [2] -5.65% | [3] 15.8% | [4] -53% | [5] 6.9% | [6] -14.4%

CCOC(=O)C(CC(CC(C(=O)OCC)C(=O)OCC)=C(C)C)C(=O)OCC
inactive: [1] 36.1% | [2] 0.65% | [3] 15% | [4] -14.5% | [5] 24.2% | [6] 15.4%

CCOC(=O)CCCCN(CC)CCCCC(=O)OCC
inactive: [1] 2.65% | [2] -1.5% | [3] 11.1% | [4] -2.25% | [5] 16.6% | [6] -19.6%

COC(=O)CC[C@@H](NC(=O)C(C)NC(=O)COC1C(O)C(COC(=O)CCCCCCCCCCNC(=O)c2ccc([N+](=O)[O-])c3[nH]c4cc(Br)ccc4c(=O)c23)OC(OCc2ccccc2)C1NC(C)=O)C(N)=O (stereo not given in full)
inactive: [1] -14.5% | [2] -10.7% | [3] -17.6% | [4] 1.5% | [5] -5.75% | [6] -16.6%

COC(=O)CC1OCC=C2CN3CCC45C6=CC(=O)C(=O)C([N+](=O)[O-])=C6NC4C1C2CC35 (stereo not given)
inactive: [1] 0.8% | [2] -22.4% | [3] -15.4% | [4] 8.3% | [5] -4.8% | [6] -17.8%

OCC1CCCC(n2cnc3c(=S)nc[nH]c32)O1 (stereo not given)
inactive: [1] -8.4% | [2] -21.8% | [3] -20.2% | [4] -10.7% | [5] -42.2% | [6] 6.4%

NCCCOc1ccccc1
inactive: [1] -3.6% | [2] -7.8% | [3] -5.1% | [4] -10.3% | [5] -7.05% | [6] -9.35%

NC1CSc2ccccc2NC1=O (stereo not given)
inactive: [1] 20.5% | [2] 31.9% | [3] 7.8% | [4] 9.8% | [5] 22.8% | [6] 33%

Cc1ccc(S(=O)(=O)/C(=C/c2ccccc2)CC(=O)c2ccccc2)cc1
inactive: [1] 9.05% | [2] 6.55% | [3] -22.1% | [4] -18.4% | [5] 11.1% | [6] 17%

COC(=O)Cc1ccccc1C(c1ccccc1)c1ccccc1
inactive: [1] -1.85% | [2] -0.4% | [3] 9.7% | [4] 6.7% | [5] 13.8% | [6] -0.65%

CCOC(=O)c1ccccc1OC(=O)Oc1ccccc1C(=O)OCC
inactive: [1] 17.9% | [2] 10.2% | [3] -5.25% | [4] -23.1% | [5] -5.55% | [6] 33.9%

O=C1CCCc2ccc([N+](=O)[O-])cc21
inactive: [1] -3.35% | [2] -54.7% | [3] -17.2% | [4] 18.6% | [5] -11.8% | [6] 23.1%

Nc1nc(-c2ccccc2)cc(-c2cc(Cl)ccc2O)n1
inactive: [1] 13.9% | [2] -0.55% | [3] -3.1% | [4] 20.5% | [5] 6.4% | [6] 6.55%

Cc1c2oc3c(C)ccc(C(=O)NC4C(=O)NC(C(C)C)C(=O)N5CCCC5C(=O)N(C)CC(=O)N(C)C(Cc5ccccc5)C(=O)OC4C)c3nc-2c(C(=O)NC2C(=O)NC(C(C)C)C(=O)N3CCCC3C(=O)N(C)CC(=O)N(C)C(Cc3ccccc3)C(=O)OC2C)c(N)c1=O (stereo not given) (I: TVP[Sar][NMeF] / II: TVP[Sar][NMeF]; ester I:1-I:C, II:1-II:C; linker I:N-II:N via Actinocin(9to1); configuration not given here)
inactive: [1] -0.6% | [2] 6.05% | [3] -12.7% | [4] 2.15% | [5] -23.6% | [6] -27.4%

CCC1OC(=O)CC(O)C(C)C(OC2OC(C)CC(N(C)C)C2O)C(CC=O)CC(C)C(=O)/C=C/C2(C)OC2C1C (stereo not given)
inactive: [1] -6.9% | [2] -7.55% | [3] -11.3% | [4] -1.55% | [5] -14% | [6] 1.8%

CCOC(=O)c1cc2sc(NC(=O)c3ccco3)nc2o1
inactive: [1] 10.8% | [2] 12.2% | [3] 48.8% | [4] 4.3% | [5] 6.6% | [6] 27.6%

COC(=O)CCNC(=O)OCc1ccccc1
inactive: [1] 14.6% | [2] 30% | [3] -16.7% | [4] 26.6% | [5] -49.6% | [6] -75%

COc1ccc(/C(=N/NS(=O)(=O)c2ccc([N+](=O)[O-])cc2)C2COC(=O)C2)cc1OC (stereo not given)
inactive: [1] 6.15% | [2] -9% | [3] 3.25% | [4] -13.4% | [5] 14% | [6] 2.25%

CCN(CC)C(=N)N
inactive: [1] -11.6% | [2] -1.55% | [3] -27.2% | [4] -34.2% | [5] -22% | [6] -14.4%

N#CC(C(=O)/C(=N\NC(N)=O)C(C#N)c1ccc(Cl)cc1)c1ccc(Cl)cc1 (stereo not given)
inactive: [1] -33.6% | [2] -7.25% | [3] -22.1% | [4] 2.4% | [5] -7.05% | [6] -4.3%

Cc1c(-c2nnc(-c3ccccc3)o2)c(=O)n(-c2ccccc2)n1C
inactive: [1] -7.3% | [2] -6.6% | [3] -30.2% | [4] -27.1% | [5] -26.1% | [6] -21.6%

O=[N+]([O-])c1c(O)c2nonc2c2nn(-c3ccccc3)nc12
inactive: [1] 1.7% | [2] 15% | [3] 55.4% | [4] 25.8% | [5] -15.7% | [6] -15.4%

CC(=O)OCC1OC(n2c(=O)n(-c3ccccc3)c(=O)c3ccccc32)C(OC(C)=O)C(OC(C)=O)C1OC(C)=O (stereo not given)
inactive: [1] -12.8% | [2] 11.3% | [3] -7.9% | [4] 19.1% | [5] -6.85% | [6] 4.65%

C1C[OH+]CC[OH+]CCNCC[OH+]CC[OH+]CCN1.Cl.[Cl-].[Pt+4]
inactive: [1] 8.7% | [2] -9.3% | [3] 6.25% | [4] 10.4% | [5] -3.65% | [6] 7%

CCCCCCc1ccccn1
inactive: [1] 4.6% | [2] 9.3% | [3] 9.6% | [4] -1.6% | [5] -1.4% | [6] 17.8%

CC1(C)C(=O)/C=C\C(=O)C(C)(C)C(=O)/C=C\C(=O)C(C)(C)C2=CC=C(O2)C(C)(C)C(=O)/C=C\C1=O
inactive: [1] 14.9% | [2] 12.2% | [3] -2.4% | [4] 20.9% | [5] 7.9% | [6] 14.4%

Cc1cc(=O)c2cc([N+](=O)[O-])ccc2[nH]1
inactive: [1] 6.05% | [2] 6.35% | [3] -9.7% | [4] -5.95% | [5] 5.85% | [6] -2.65%

NC(=O)n1ccc(CC(O)(C(F)(F)F)C(F)(F)F)n1
inactive: [1] -13.2% | [2] 44% | [3] -2.55% | [4] 55.1% | [5] 2.35% | [6] 22.4%

CC1=Cc2cc3[n-]c(cc4nc(cc5[n-]c(cc1n2)c(C)c5CCC(=O)O)C(CCC(=O)O)=C4C)cc3C.[Cu+2]
inactive: [1] 0.9% | [2] -0.9% | [3] 10.3% | [4] -49.5% | [5] 15.2% | [6] -0.5%

COc1ccc2c(ccc3[nH]c4c(C)cnc(NCCCN(C)C)c4c32)c1
inactive: [1] -16.6% | [2] -7.6% | [3] -2.7% | [4] -3.55% | [5] 4.05% | [6] -7.85%

CCCC(O)c1ccccc1 (stereo not given)
inactive: [1] 31.2% | [2] 35.8% | [3] -9.65% | [4] 5.3% | [5] 3.7% | [6] 18.9%

CC(=O)Nc1ccc(S(=O)(=O)N/N=c2/sc3ccccc3n2C)cc1
inactive: [1] -11.3% | [2] -12.4% | [3] 16% | [4] 20.5% | [5] 13.8% | [6] -4%
